10 compounds from PubChem BioAssay (Tox21) can be followed below.

The target of assay [1] is Retinoic acid receptor RXR-alpha (Homo sapiens) (UniProt P19793). In words: qHTS assay to identify small molecule agonists of the RXR signaling pathway (AID 1159527; calls by dose curve; also: nearly all actives have a fitted effect of over 35% in size; also: potency is read from the fitted curve at half-maximal effect). An outline of the steps: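 Read-out: beta-lactamase FRET ratio (405 nm excitation, 460 and 530 nm emission) after 2 hr substrate loading at room temperature. Cells were RXR-alpha-UAS-bla HEK 293T treated with compounds for 16 hr in 2% charcoal-stripped FBS medium.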
(In general: In qHTS, concentration-response curves come from the screen itself.)

The nature of assay [2]: qHTS assay to identify small molecule agonists of the RXR signaling pathway - cell viability counter screen (AID 1159529). Also: series mostly up to about 77 µM; nearly all actives have a fitted effect of over 50% in size. An outline of the steps: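 HEK 293T RXRa-bla cells, 2% CS-FBS; 5 h settle; cpd 16 h 37 C, 5% CO2; CellTiter-Glo 30 min RT, luminescence. Tetraoctyl ammonium bromide as positive control.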
The nature of assay [3]: qHTS assay to identify small molecule antagonists of the retinoid acid receptor (RAR) signaling pathway - cell viability counter screen (AID 1159551). Also: nearly all actives have a fitted effect of over 35% in size. An outline of the steps: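 Luminescent ATP quantitation (CellTiter-Glo) gave cell viability in C3RL4 cells exposed to test chemicals for 6 h at 37 C alongside 1 uM final retinol.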
Assay [4] in a line: qHTS assay to identify small molecule antagonists of the estrogen related receptor (ERR) signaling pathway - cell viability counter screen (AID 1224818).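 Also: series mostly up to about 46 µM; viability measured after 17.5 h of compound exposure.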 An outline of the steps: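 Multiplexed counter screen to separate cytotoxic compounds from true ERR modulators. ERR cells received DMSO-dissolved compounds after a 6 h pre-incubation, were exposed 17.5 h at 37 C, then assayed with CellTiter-Fluor fluorescence.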

Assay [5] is described as follows: qHTS assay to identify small molecule antagonists of the estrogen related receptor signaling pathway with the pleiotropic PPARgamma coactivator (PGC) cell viability counter screen (AID 1224822; also: series mostly up to about 46 µM). An outline of the steps:
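Cells: PGC/ERR, 2,000/well, 1536-well format. Pre-incubation 6 h, 37 C/5% CO2. Compound exposure 17.5 h, 37 C. Detection: CellTiter-Fluor, 30 min, fluorescence.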

A short description of assay [6]: qHTS assay to identify small molecule antagonists of the estrogen related receptor (ERR) signaling pathway from Tox21 library - cell viability counter screen (AID 1224834). Also: nearly all actives have a fitted effect of over 30% in size. An outline of the steps: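 Fluorescence from CellTiter-Fluor gives the viability read-out, taken 30 min after reagent addition. Before that, ERR cells seeded 6 h earlier were incubated with compounds for 17.5 h at 37 C.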

The target of assay [7] is Luciferin 4-monooxygenase (Photinus pyralis) (UniProt P08659). In words: qHTS assay to identify small molecule inhibitors of firefly luciferase (AID 1224835). Also: series mostly up to about 120 µM; nearly all actives have a fitted effect of over 25% in size. An outline of the steps: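 Quantitative HTS format; KM concentrations of both substrates. Purified P. pyralis FLuc activity quantified from luminescence images.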
Assay [8] in a line: qHTS assay to identify small molecule agonists of the constitutive androstane receptor (CAR) signaling pathway - cell viability counter screen (AID 1224836). Also: series mostly up to about 92 µM; nearly all actives have a fitted effect of over 45% in size. An outline of the steps:
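HepG2-CYP2B6-hCAR, 2500 cells/well, 4 h pre-incubation; cpd 15 conc + PK11195 0.75 uM final; 23 h, 37 C/5% CO2; CellTiter-Fluor, fluorescence.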

The nature of assay [9]: qHTS assay to identify small molecule antagonists of the constitutive androstane receptor (CAR) signaling pathway - cell viability counter screen (AID 1224837). Also: series mostly up to about 92 µM; nearly all actives have a fitted effect of over 45% in size. An outline of the steps:
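HepG2-CYP2B6-hCAR cells, 2500/well, 4 hr pre-incubation; compound titration, 15 conc.; CITCO 50 nM final; 23 hr, 37 C/5% CO2; CellTiter-Fluor, fluorescence intensity.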

Assay [10] in a line: qHTS assay to identify small molecule antagonists of the estrogen related receptor signaling pathway with the pleiotropic PPARgamma coactivator (PGC) from Tox21 10K library - cell viability counter screen (AID 1224840; active = well fitted cell-killing curve with a large enough effect in the repeat runs, not every such curve was filed as active; also: nearly all actives have a fitted effect of over 40% in size). An outline of the steps: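 PGC/ERR cells, 2,000/well; 6 h pre-incubation 37 C/5% CO2; cpd in DMSO via pin tool; 17.5 h 37 C; CellTiter-Fluor, 30 min; fluorescence.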

Assay [11] can be described thus: qHTS assay to identify small molecule antagonists of the retinoic acid receptor (RAR) signaling pathway (AID 1159552; also: nearly all actives have a fitted effect of over 50% in size). An outline of the steps: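 Cells of the C3RL4 line were seeded, incubated overnight, then dosed with compounds in DMSO followed immediately by retinol (1 uM final). Six hours later luciferase detection reagent went in; signal was measured after 30 min at RT.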

The nature of assay [12]: qHTS assay to identify small molecule agonists of the retinoic acid receptor (RAR) signaling pathway (AID 1159553). An outline of the steps: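 Luminescence from a RARE-driven luciferase reporter in C3RL4 cells served as the read-out, measured after 30 min with detection reagent at room temperature. Compounds in DMSO were applied for 6 hr at 37 C following overnight seeding.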

Assay [13] can be described thus: qHTS assay to identify small molecule antagonists of the estrogen related receptor signaling pathway with the pleiotropic PPARgamma coactivator (PGC) from Tox21 10K library (AID 1224841; call rule not given here; also: actives are mostly falling curves and most rising ones were filed inactive; nearly all actives have a fitted effect of over 50% in size; also: potency is read from the fitted curve at half-maximal effect). An outline of the steps:
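PGC/ERR cell line, 2,000 cells/well; 6 h pre-incubation 37 C/5% CO2; compounds (DMSO) pinned in; 18 h, 37 C; One-Glo, 30 min RT; luminescence.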

Assay [14] can be described thus: qHTS assay to identify small molecule agonists of the estrogen related receptor signaling pathway with the pleiotropic PPARgamma coactivator (PGC) from Tox21 10K library (AID 1224842). Also: nearly all actives have a fitted effect of over 15% in size. An outline of the steps: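 PGC/ERR reporter cells (NTP line) were seeded 2,000 per well, rested 6 h at 37 C/5% CO2, then pin-dosed with compounds in DMSO for 18 h at 37 C; luciferase read by One-Glo luminescence after 30 min at room temperature.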

Assay [15] addresses Nuclear receptor subfamily 1 group I member 3 (Homo sapiens) (UniProt Q14994). The assay is described as follows: qHTS assay to identify small molecule antagonists of the constitutive androstane receptor (CAR) signaling pathway (AID 1224838).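 Also: HepG2 cells stably expressing hCAR with CYP2B6 luciferase reporter stimulated by CITCO; nearly all actives have a fitted effect of over 40% in size.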 An outline of the steps: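 HepG2-CYP2B6-hCAR cells; 4 h pre-incubation; cpd (15 conc) + CITCO 50 nM final; 24 h, 37 C/5% CO2; ONE-Glo, luminescence.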

Assay [16] shares this target. In words: qHTS assay to identify small molecule agonists of the constitutive androstane receptor (CAR) signaling pathway (AID 1224839). Also: nearly all actives have a fitted effect of over 15% in size. Also: potency is read from the fitted curve at half-maximal effect. An outline of the steps: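 HepG2-CYP2B6-hCAR cells, 2500/well, 4 h pre-incubation; compounds 15 conc.; PK11195 0.75 uM final; 24 h, 37 C/5% CO2; ONE-Glo luciferase read.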
Assay [17] can be described thus: qHTS assay to identify small molecule antagonists of the estrogen related receptor (ERR) signaling pathway (AID 1224819;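 also: luminescence from an ERR-driven luciferase reporter measured with One-Glo reagent; series mostly up to about 46 µM; nearly all actives have a fitted effect of over 50% in size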). An outline of the steps: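 Seed ERR cells 2,000/well; rest 6 h at 37 C/5% CO2; pin compounds in DMSO; incubate 18 h at 37 C; add One-Glo; wait 30 min at room temperature; measure luminescence.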
A short description of assay [18]: qHTS assay to identify small molecule agonists of the estrogen related receptor (ERR) signaling pathway (AID 1224820). An outline of the steps:
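Quantitative HTS of the LOPAC library used NTP ERR reporter cells treated 18 h at 37 C. Signal is luminescence after One-Glo addition and a 30 min room-temperature incubation.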

Assay [19] has as its system estrogen-related receptor alpha (ERRalpha) with PGC-1alpha coactivator, human. The assay is described as follows: qHTS assay to identify small molecule antagonists of the estrogen related receptor signaling pathway with the pleiotropic PPARgamma coactivator (PGC) (AID 1224821; calls by dose curve). An outline of the steps:
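Quantitative HTS for antagonism: PGC/ERR cells received compounds after 6 h attachment and were incubated 18 h at 37 C, with luminescence (One-Glo) as the endpoint.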

Assay [20] is described as follows: qHTS assay to identify small molecule agonists of the estrogen related receptor signaling pathway with the pleiotropic PPARgamma coactivator (PGC) (AID 1224823). An outline of the steps:
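Cell-based luciferase assay in the NTP-supplied PGC/ERR line, 2,000 cells/well; 18 h compound exposure at 37 C, luminescence after One-Glo.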

Values joined by “and” are separate entries in the source; they are usually repeats but may differ in a detail not shown here. Equal entries are not always repeated. Inconclusive results are not listed. The source holds several records for some structures; these can differ, active in one and inactive in another. Active and inactive are the calls of the source. Unless noted, calls follow the shape of the dose curve; as a rule, active = well fitted curve in the direction sought with a large enough effect in the repeat runs; inconclusive = weak or mixed curves; inactive = no such curve, though single readings can be large; an effect the other way counts as inactive or inconclusive.

Sequence of Retinoic acid receptor RXR-alpha (Homo sapiens) (P19793 whole entry, looked up): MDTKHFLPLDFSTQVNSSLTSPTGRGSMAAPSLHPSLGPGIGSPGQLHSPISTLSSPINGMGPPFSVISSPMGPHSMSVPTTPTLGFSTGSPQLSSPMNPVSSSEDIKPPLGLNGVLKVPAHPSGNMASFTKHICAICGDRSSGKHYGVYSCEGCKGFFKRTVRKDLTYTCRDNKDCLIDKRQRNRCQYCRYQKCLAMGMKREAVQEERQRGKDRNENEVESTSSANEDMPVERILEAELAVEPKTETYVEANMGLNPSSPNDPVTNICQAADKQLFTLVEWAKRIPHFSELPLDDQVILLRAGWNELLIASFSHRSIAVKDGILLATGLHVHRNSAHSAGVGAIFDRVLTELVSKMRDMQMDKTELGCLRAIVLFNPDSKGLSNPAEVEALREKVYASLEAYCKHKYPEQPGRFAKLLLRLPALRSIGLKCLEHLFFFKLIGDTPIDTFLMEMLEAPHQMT
Sequence of Luciferin 4-monooxygenase (Photinus pyralis) (P08659 whole entry, looked up): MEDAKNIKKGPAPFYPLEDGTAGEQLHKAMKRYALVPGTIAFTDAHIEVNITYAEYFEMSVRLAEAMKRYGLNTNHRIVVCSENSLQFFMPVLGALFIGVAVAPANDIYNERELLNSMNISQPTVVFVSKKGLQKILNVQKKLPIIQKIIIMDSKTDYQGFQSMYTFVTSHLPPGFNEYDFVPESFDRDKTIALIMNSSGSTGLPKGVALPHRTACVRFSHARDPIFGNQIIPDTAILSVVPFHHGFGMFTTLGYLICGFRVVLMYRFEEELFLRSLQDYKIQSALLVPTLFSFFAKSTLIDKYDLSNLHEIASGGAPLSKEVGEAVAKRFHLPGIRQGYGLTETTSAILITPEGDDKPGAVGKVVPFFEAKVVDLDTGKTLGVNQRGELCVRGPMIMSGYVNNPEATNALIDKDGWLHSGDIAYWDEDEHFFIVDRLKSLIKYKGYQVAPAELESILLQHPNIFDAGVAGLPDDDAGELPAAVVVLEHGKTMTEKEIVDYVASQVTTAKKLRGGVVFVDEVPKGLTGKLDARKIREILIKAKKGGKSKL
Sequence of Nuclear receptor subfamily 1 group I member 3 (Homo sapiens) (Q14994 whole entry, looked up): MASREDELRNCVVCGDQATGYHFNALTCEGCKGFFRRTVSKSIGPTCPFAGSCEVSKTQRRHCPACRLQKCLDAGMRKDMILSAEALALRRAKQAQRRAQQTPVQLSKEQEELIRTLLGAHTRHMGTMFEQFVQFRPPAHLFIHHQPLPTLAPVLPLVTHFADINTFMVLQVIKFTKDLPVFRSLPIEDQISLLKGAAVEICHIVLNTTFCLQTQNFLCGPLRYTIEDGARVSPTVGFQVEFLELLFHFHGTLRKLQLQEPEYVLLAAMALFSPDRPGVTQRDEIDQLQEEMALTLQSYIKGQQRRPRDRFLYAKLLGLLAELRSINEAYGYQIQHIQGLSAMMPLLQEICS

As for `Cn1c(=O)c2[nH]cnc2n(C)c1=O`, the Potency in [1] was 13.8 µM (active) and inactive. Besides, the Potency entry in assay [2], in assay [6], in [7], in assay [8], in assay [9] and in assay [10] was “inactive” each time. In addition, the compound was classed as inactive in [3], in assay [4] and in [5].

As for `Cc1ccc(O)cc1`, the Potency entry in [1], in [2], in [11], in assay [6], in assay [7] and in [10] was “inactive” in each case. For the same compound, the outcome in assay [3] and in [12] was inactive.

Turning to `Nc1ccn([C@H]2CC[C@@H](CO)O2)c(=O)n1`, the Potency result in assay [1], in [2], in assay [6], in assay [7], in [8] and in assay [9] was “inactive” in each case. The Potency result in assay [10] was “inactive”. Besides, the compound was classed as inactive in assay [3], in assay [4] and in assay [5].

Turning to `CCCC(O)C(CC)CO` (stereo not given), the Potency entry in assay [1], in assay [2], in [6], in assay [7], in assay [8] and in assay [9] was “inactive” each time. Besides, the Potency entry in [10] is “inactive”. In assay [3], the compound was called inactive.

Turning to `Cc1cn([C@H]2C[C@H](N=[N+]=[N-])[C@@H](CO)O2)c(=O)[nH]c1=O`, the Potency result in assay [1], in assay [2], in [11], in assay [6], in assay [7] and in assay [8] was “inactive” in each case. In addition, the Potency result in assay [9], in assay [10], in assay [13] and in assay [14] was “inactive” each time. Moreover, the result in [3] and in [12] was inactive.

As to `O=C(c1ccccc1)c1ccccc1`, the Potency entry in assay [1], in assay [2], in [11], in assay [6], in [8] and in [9] was “inactive” in each case. Also, the Potency entry in [10] is “inactive”. The compound was classed as inactive in assay [3] and in assay [12].

As to `O=C(O)c1cccnc1`, the Potency entry in [2], in assay [6], in assay [8], in assay [9], in assay [15] and in [16] was “inactive” throughout. In assay [10], the Potency entry is “inactive”. The outcome in [3] was inactive.

On to `C/C=C/c1ccc(OC)cc1`, for which the Potency entry in assay [1], in assay [2], in assay [6], in [7], in assay [8] and in [9] was “inactive” each time. In addition, the Potency entry in assay [15], in assay [16] and in assay [10] was “inactive” in each case. The compound was classed as inactive in assay [3].

Turning to `COc1ccc2[nH]cc(CCNC(C)=O)c2c1`, the Potency entry in assay [1], in assay [2], in assay [18], in [20], in [6] and in assay [7] was “inactive” each time. Besides, the Potency result in [8], in assay [9], in assay [15], in assay [16], in [10] and in assay [13] was “inactive” throughout. In addition, the Potency result in assay [14] was “inactive”. For the same compound, the result in assay [3], in assay [4], in assay [17], in [19] and in assay [5] was inactive.

As to `CCCCOC(=O)CC(CC(=O)OCCCC)(OC(C)=O)C(=O)OCCCC`, the Potency entry in assay [1], in [2], in assay [6], in assay [7], in assay [8] and in [9] was “inactive” throughout. For the same compound, the Potency result in assay [15], in assay [10] and in assay [14] was “inactive” each time. In addition, the compound was classed as inactive in assay [3]. Moreover, the Potency in [16] is 17.4 µM (active) and 27.3 µM (active); in [13], “inactive and 24.6 µM (active)”.
